VP16 counter: inhibits Gal4-VP16 luciferase reporter, ROR gamma counter-screen; Drosophila S2 Gal4-VP16 UAS-luciferase, luminescence, 20 h; Potency, µM (series often up to 53.6 µM), for inactives: at the highest dose activity, negative = inhibition, hits mostly inhibitors; 310,000 tested, 3.5% active; AID 2546;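 note: Gal4-VP16 expression switched on by copper sulfate through the metallothionein promoter; potency is the fitted concentration of half-maximal effect; nearly all actives have a fitted effect of over 50% in size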
TDP1 cell noCPT: qHTS for Inhibitors of human tyrosyl-DNA phosphodiesterase 1 (TDP1): qHTS in cells in absence of CPT; DT40 Tdp1-/- hTDP1 cells, no CPT, ATP luminescence, 48 h; Potency, µM (top dose mostly 46.2 µM), for inactives: top-dose activity change, negative = growth inhibition, usual class: inhibitors; 420,000 tested, 15% active; AID 686978, 2013; note: potency is the fitted concentration of half-maximal effect; nearly all actives have a fitted effect of over 55% in size
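Camptothecin absent (DMSO only). Human TDP1-complemented DT40 knockout cells, 400 cells/well, 37 °C for minimum 48 hr; ATP measured via CellTiter-Glo, 30 min dark incubation, luminescence.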
DT40 TDP1 CPT: growth inhibition of DT40 Tdp1-/-;hTDP1 cells with camptothecin (screen for TDP1 inhibitors) | chicken DT40 Tdp1-/-;hTDP1 cells + 20 nM CPT, ATP luminescence, 48 h | Potency, µM (doses to about 46.2 µM), inactives show top-dose activity change, negative = growth inhibition, actives largely listed as inhibitors | 420,000 tested, 12% active | AID 686979; note: potency is the fitted concentration of half-maximal effect; nearly all actives have a fitted effect of over 55% in size
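Chicken DT40 Tdp1-/- cells complemented with human TDP1, 400 cells/well, exposed to compounds plus 20 nM camptothecin for at least 48 h at 37 C; viability read as ATP content by CellTiter-Glo luminescence.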
ELG1 DNA repair: ELG1-dependent DNA repair inhibition | HEK293T ELG1-luciferase reporter, luminescence, 16 h; DNA damage induced by 5-fluorouridine | Potency, µM (titrated, usually from 46.1 µM), for inactives: at the top dose activity change, negative = inhibition, usual class: inhibitors | 330,000 tested, 2.3% active | AID 504467; note: potency is the fitted concentration of half-maximal effect; nearly all actives have a fitted effect of over 55% in size
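DMSO vehicle served as the neutral condition. Each well held 2,000 cells given 5-fluorouridine plus compound; after 16 hr at 37 °C/5% CO2, ONE-Glo was added and luciferase measured 30 min later.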
RORg inh: blocks mouse ROR gamma transcriptional activity; P51450; Drosophila S2 Gal4-RORgamma UAS-luciferase reporter, 20 h; Potency, µM (highest dose often 53.6 µM), without a hit: top-dose activity change, negative = inhibition, most hits filed as inhibitors; 310,000 tested, 5.4% active; note: potency is the fitted concentration of half-maximal effect; nearly all actives have a fitted effect of over 60% in size
Target sequence (P51450 whole entry, looked up, the tested form may be a part): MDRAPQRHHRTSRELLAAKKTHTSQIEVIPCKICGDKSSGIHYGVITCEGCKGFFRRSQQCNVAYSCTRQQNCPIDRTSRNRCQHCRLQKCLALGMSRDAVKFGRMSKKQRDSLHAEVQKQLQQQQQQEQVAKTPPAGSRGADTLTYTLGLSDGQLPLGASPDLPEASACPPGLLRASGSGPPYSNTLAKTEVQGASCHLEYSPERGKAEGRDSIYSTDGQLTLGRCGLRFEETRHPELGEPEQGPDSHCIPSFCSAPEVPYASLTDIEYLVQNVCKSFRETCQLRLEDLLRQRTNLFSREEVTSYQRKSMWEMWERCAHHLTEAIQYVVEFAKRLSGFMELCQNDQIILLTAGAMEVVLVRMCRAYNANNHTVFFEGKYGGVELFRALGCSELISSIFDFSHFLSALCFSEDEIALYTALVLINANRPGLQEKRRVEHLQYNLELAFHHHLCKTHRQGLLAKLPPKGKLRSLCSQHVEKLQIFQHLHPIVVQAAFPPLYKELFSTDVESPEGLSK
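Stably transfected Drosophila Schneider cells are the test system, with ROR gamma fused to Gal4 and luciferase under UAS control; luminescence is read after 20 hr of 700 uM copper sulfate induction at ambient temperature.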
IL-1B inflam inh: inflammasome signaling inhibition, IL-1 beta readout. THP-1 LPS/ATP IL-1B secretion, AlphaLISA, 16 h; active compounds read low. activity change, % at 57.5 µM. 360,000 tested, 4.7% active; in the data active = activity change below about -50%; inconclusive = mostly about -30% to -49%
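THP-1 cells pretreated 1 hr with compounds (up to 57.5 uM final), then stimulated with LPS (250 ng/mL final) plus ATP (1.25 mM final); secreted IL-1B measured by AlphaLISA after 16 hr, decreased signal indicating inhibition.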
Numbers without * were called inactive; ? = inconclusive; nt = no result shown; [ ] = remark or other dose. An excerpt weighted towards active compounds, which were near 21% of everything screened. Unless noted, calls come from the whole dose curve; as a rule, active = well fitted curve in the direction sought with a large enough effect; inconclusive = small, poorly fitted or top-dose-only effect, or another doubt; inactive = no such curve, though single readings can be large; an effect the other way counts as inactive or inconclusive. % is set by controls: 0 for no effect and ±100 for the full control effect.

SMILES	VP16 counter	TDP1 cell noCPT	DT40 TDP1 CPT	ELG1 DNA repair	RORg inh	IL-1B inflam inh
Cc1cc(Cl)cc(C)c1OCCn1ccnc1	1%	5.2µM*	5.2µM*	?	-32%	160
COC(C1CCCCC1)C(C)C(OCc1cccc(Br)c1)C(C)CO (stereo unspecified)	-1%[10 µM]	nt	nt	nt	7%[10 µM]	nt
CCOc1ccccc1NC(=O)c1cccc2ccccc12	7%	?	?	-11%	-25%[1.91 µM]	-14
Cc1nc2ccccc2n1CC(O)COC1CCCCC1 (stereo unspecified)	-18%	21µM*	18µM*	?	?	11
COc1ccc(-n2c(-c3ccc(C)cc3)cc3c2CC(C)(C)CC3=O)c(OC)c1	nt	?	15µM*	nt	nt	nt
COc1ccc(CNC(=O)CCS(=O)(=O)c2cc3c4c(c2)CCN4C(=O)CC3)cc1OC	nt	3%	-4%	nt	nt	nt
COc1ccc(OC)c(NC(=O)c2ccc(-c3nc(COc4ccccc4)c(C)o3)cc2)c1	nt	13µM*	?	nt	nt	nt
Cc1cc(=O)[nH]c(SCC(=O)N2CCN(C(c3ccccc3)c3ccccc3)CC2)n1	2%	?	18µM*	4%	45%	-11
O=C(COC(=O)c1ccc(O)cc1)NCC1COc2ccccc2O1 (stereo unspecified)	nt	-12%	2%	0%	nt	22
Cc1cccc(Oc2nc3c(c(=O)n(C)c(=O)n3C)n2Cc2ccccc2)c1C	nt	?	7%	nt	nt	nt
CCOc1c(Br)cc(C(N)=O)cc1OC	-7%	-21%	-13%	0%	28%	0
Cc1ccc(CC2SC(=O)NC2=O)cc1Cl (stereo unspecified)	-15%	4%	-5%	1%	?	1
Nc1nonc1C(=O)NCCNCc1c(OCc2ccccc2F)ccc2ccccc12	-10%	11µM*	11µM*	?	11%	-81*
COc1ccc(C(=O)NC(=S)Nc2cc(C)ccn2)cc1[N+](=O)[O-]	1µM*	?	16µM*	?	?	17
COc1cc2cc(C(c3nnnn3C(C)(C)C)N3CCc4ccccc4C3)c(=O)[nH]c2cc1OC (stereo unspecified)	-3%	?	18µM*	?	1%	-18
Cc1ccc(C)c(Cn2c(=O)n(-c3ccccc3)c(=O)c3c4c(sc32)CCCC4)c1	nt	-6%	?	nt	nt	nt
CCOc1ccc(N(CC(=O)Nc2cccc(N(C)S(C)(=O)=O)c2)S(=O)(=O)c2ccccc2)cc1	-13%	?	21µM*	13µM*	21%	-14
O=c1c(Cl)c(NS(=O)(=O)c2ccccc2)cnn1-c1ccccc1	-9%	19%	2%	0%	-1%	0
O=C(/C(=C/c1ccc(Cl)cc1)c1nc2ccccc2[nH]1)c1cccs1	?	4.1µM*	2.9µM*	7.3µM*	3.2µM*	-112*
CCOC(=O)C1(CCOc2ccccc2)CCN(Cc2cccn2-c2ncccn2)CC1	-18%	?	?	-9%	12%	-27
COC(=O)C1CSC(c2ccc(Cl)cc2)N1C(=O)c1ccccc1 (stereo unspecified)	3%[10 µM]	18µM*	21µM*	7%	34%	53
C=CCC1(CC=C)CCCN1C(=O)C1CCC(=O)N(CCc2ccccc2)C1 (stereo unspecified)	-19%	5.8µM*	9.2µM*	?	?	-16
COc1ccc(-c2cc3ccc(O)cc3oc2=O)cc1	-6%	-12%	-9%	?	-13%	-5
COc1ccccc1-c1cc(C(=O)Nc2cc(C)nn2-c2ccccc2)no1	?	26µM*	18µM*	?	?	33
Cc1cc2cc(CCNS(=O)(=O)c3ccc(F)cc3)c(=O)[nH]c2cc1C	-30%	?	?	-20%	-22%	24
SMILES	VP16 counter	TDP1 cell noCPT	DT40 TDP1 CPT	ELG1 DNA repair	RORg inh	IL-1B inflam inh
Cc1ccc(CNC(=O)[C@@H]2C[C@H]2[C@@H](NP(=O)(c2ccccc2)c2ccccc2)c2ccccc2)o1	-8%	nt	nt	nt	22%	nt
c1ccc(Cn2c(-c3ccccc3)c[n+]3c2SCCC3)cc1	-10%	2.3µM*	2.9µM*	13µM*	41%	-21
Cc1c(C(=O)N2CCCCC2C)sc2nc3n(c(=O)c12)CCC3 (stereo unspecified)	-2%	0%	-10%	12%	-5%	11
COc1ccc(Br)cc1/C=N/N1C(=O)CSC1=S	-24%	?	?	-18%	14µM*	28
CCc1cc[n+](CC(=O)c2ccc(F)cc2)cc1C(=O)O	nt	-4%	-21%	nt	nt	nt
CCOc1ccc(C(=O)c2cn(CC(=O)Nc3cccc(OC)c3)c3cc4c(cc3c2=O)OCCO4)cc1	nt	?	-26%	nt	nt	nt
COC(=O)c1ccccc1NC(=O)Cc1nc(-c2ccc(OC)cc2)no1	nt	-20%	-2%	nt	nt	nt
C=CCNC(=O)/C(C#N)=C/c1ccccc1OCc1ccc(C(=O)OC)cc1	-9%	7.3µM*	2.9µM*	1%	?	-3
CCC(=O)N1CCc2cc(OC)c(OC)cc2C1COc1ccccc1OC (stereo unspecified)	5%	?	?	?	5%	3
CCOc1cc(C(=O)Nc2ccc(N3CCN(C(C)=O)CC3)cc2)cc(OCC)c1OCC	7%	-2%	-7%	?	13%[1.91 µM]	14
O=C(COC(=O)/C=C/c1ccc(C(F)(F)F)cc1)NC(=O)NCc1ccco1	nt	-10%	-3%	15%	nt	-8
CC1(C(=O)NS(=O)(=O)c2cccc(OC(F)F)c2)CCN1C(=O)c1ccccc1CCc1ccccc1 (stereo unspecified)	nt	?	?	nt	nt	29
CC(=O)Nc1ccc2c(c1)C(=Nc1ccccc1)c1ccccc1-2	nt	-26%	?	nt	nt	2
CCOC(=O)c1cccnc1SCC(=O)NCc1ccccc1	10%	-11%	1%	9%	21%	12
COc1ccc(-c2c3c(=O)n(C)c(=O)n(C)c3cn2-c2cccc(N)c2)cc1	nt	23µM*	?	nt	nt	nt
